Screens from PubChem BioAssay.
TRPV1 ag: human TRPV1 agonism; Q8NER1; TRPV1-expressing cells, Fluo-8 calcium influx, agonist mode; activation, % at 8.33 µM; 320,000 compounds, 0.19% hits; AID 540275; in the data active = activation above about 80%; inconclusive = between about 30% and that limit; also: 0% is about no effect
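Cells expressing TRPV1 were dye-loaded with Fluo-8 and read kinetically: 10 s baseline, 3 min after compound (agonist portion), then 2 min after EC20 capsaicin (allosteric enhancer portion). Calcium-bound dye fluorescence at 480/520 nm.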
TRPV1 PAM: human TRPV1 potentiation; Q8NER1; TRPV1-expressing cells, Fluo-8 calcium influx, capsaicin EC20 potentiation; potentiation, % at 8.33 µM; 320,000 compounds, 0.02% hits; in the data active = potentiation above about 80%; inconclusive = between about 30% and that limit; also: 0% is about no effect
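Fluo-8 calcium influx in TRPV1-expressing cells, kinetic read (ex 480/em 520 nm). Compound added and read 3 min for agonist activity, followed by capsaicin at EC20 final and 2 min further read for enhancement.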
TRPML1 inh: human mucolipin-1 channel inhibition. Q9GZU1. TRPML1-inducible cells, Ca2+ dye fluorescence, FDSS; stronger effect = lower value; inhibition of EC80 agonist-evoked calcium signal. activity change, negative = inhibition, % (no concentration beside the values). 390,000 compounds, 0.02% hits. AID 624415; in the data active = activity change below about -50%; inconclusive = between about -30% and that limit;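 also: stimulus is agonist 54-4 at its EC80 concentration; % is scaled to controls: 0 for no effect and ±100 for the full control effect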
Target sequence (Q9GZU1 whole entry, looked up): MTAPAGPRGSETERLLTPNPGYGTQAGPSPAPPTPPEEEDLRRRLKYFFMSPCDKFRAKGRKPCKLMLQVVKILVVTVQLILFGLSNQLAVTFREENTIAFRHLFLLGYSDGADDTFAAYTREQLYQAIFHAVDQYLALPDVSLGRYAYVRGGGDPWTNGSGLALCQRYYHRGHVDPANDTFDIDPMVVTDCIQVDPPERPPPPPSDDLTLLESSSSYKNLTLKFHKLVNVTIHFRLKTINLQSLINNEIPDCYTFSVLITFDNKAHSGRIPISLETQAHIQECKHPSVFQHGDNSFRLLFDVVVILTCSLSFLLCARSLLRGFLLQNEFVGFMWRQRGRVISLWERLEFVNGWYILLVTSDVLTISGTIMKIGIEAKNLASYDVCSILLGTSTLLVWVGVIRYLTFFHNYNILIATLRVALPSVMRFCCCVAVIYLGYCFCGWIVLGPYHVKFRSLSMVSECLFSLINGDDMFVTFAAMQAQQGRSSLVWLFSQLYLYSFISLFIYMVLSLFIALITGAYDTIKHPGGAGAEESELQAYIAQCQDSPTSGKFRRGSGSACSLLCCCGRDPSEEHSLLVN
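Calcium fluorescence in TRPML1-DL cells induced overnight with Tet: a 110 s read after compound pin addition, then a 110 s antagonist read after challenge with 54-4 at 4 uM final (EC80).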
TRPML1 agonist: activates the human TRPML1 channel. Q9GZU1. TRPML1-expressing cells, Ca2+ dye fluorescence, FDSS. activation, % (test concentration not listed). 410,000 compounds, 0.12% hits; in the data active = activation above about 50%; inconclusive = mostly about 30% to 49%; also: 0% is about no effect
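Cells: TRPML1-DL, 1X Tet inducer, ~16 h at 37 degrees C/5% CO2. Dye: ABD Ca8 no-wash + quencher, 45-90 min RT. Read: 10 s baseline, compound add, 110 s agonist phase; 54-4 EC80 (4uM final), 110 s antagonist phase.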
TRHR PAM: allosterically enhances the human TRH receptor; P34981; TRHR cells, fluo-8 calcium fluorescence, EC20 TRH enhancement; enhancement, % at 2 µM; 360,000 compounds, 0.66% hits; AID 493056; in the data active = enhancement above about 30%; also: 0% is about no effect
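TRHR-expressing cells loaded with fluo-8 calcium dye were read kinetically (ex 480/em 530) during compound addition, then stimulated with an EC20 of TRH (10 nM final). Enhancement of the Gq-mediated intracellular calcium response was scored.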
TRHR ag: TRH receptor (human) agonism | TRHR cells, calcium flux fluo-8, FDSS agonist mode | P34981 | activation, % at 2 µM | 360,000 compounds, 0.18% hits | AID 493084; in the data active = activation above about 30%; also: 0% is about no effect
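Agonist-mode FDSS calcium read (Ex 480/Em 530, 1 s cycles) in 1536-well TRHR cells with fluo-8 dye, after 10-cycle baseline and 23 nL compound addition; TRH at EC20 (10 nM final) added afterwards for the enhancer phase.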
* = called active by the depositor. Rows were chosen to be rich in hits. Some 0.96% of all compounds tested hit in one or more screens of this group.

For CC(C)(C)c1cc(C(=O)Nc2ccc(F)cc2)n(Cc2ccc(F)cc2)n1 the results were TRPV1 ag 87.9*, TRPV1 PAM -23.1, TRPML1 inh 5.8, TRPML1 agonist 0.7, TRHR PAM -6.8 and TRHR ag 3.6.
`NS(=O)(=O)c1cccc(NC(=O)COc2ccc([N+](=O)[O-])cc2)c1` gave TRPV1 ag 18.1, TRPV1 PAM 0.4, TRPML1 inh -1.8, TRPML1 agonist -0.1, TRHR PAM 33.3* and TRHR ag 0.3.
Screening CC(C)c1ccc(NC2CCCN(C(=O)c3ccco3)C2)cc1 (stereo not given) returned TRPV1 ag 97.5*, TRPV1 PAM -17.6, TRPML1 inh -2.5, TRPML1 agonist 1.4, TRHR PAM 2.3 and TRHR ag 1.2.
For COc1cc(/C=N/NC(=O)c2cccnc2)ccc1OCC(=O)N1CCOCC1 the results were TRPV1 ag 0.9, TRPV1 PAM 12.3, TRPML1 inh -11.8, TRPML1 agonist -0.4, TRHR PAM 33.5* and TRHR ag 0.3.
CCc1cccc(NC(=O)Cn2c(C(=O)OC)cc3occc32)c1 was read as TRPML1 inh 7.7, TRPML1 agonist 0.3, TRHR PAM 36.5* and TRHR ag 0.0.
Screening O=C(C[n+]1ccc2ccccc2c1)c1ccc(F)cc1 returned TRPML1 agonist -0.4.
For Cc1ccc(C(=O)NC(=S)NNC(=O)c2ccccc2)cc1 the results were TRPV1 ag 24.7, TRPV1 PAM -19.2, TRPML1 inh -14.3, TRPML1 agonist 69.5*, TRHR PAM -3.2 and TRHR ag 30.6*.
O=C(O)/C=C/c1cc(F)c(S(=O)(=O)N2CCN(S(=O)(=O)c3ccc4c(c3)OCCO4)CC2)cc1F was read as TRHR PAM -4.2 and TRHR ag -2.2.
`O=C(COc1ccccc1C(=O)Nc1ccccc1)Nc1cccc(Br)c1` gave TRPML1 agonist 0.0.
`CN(C)C(=O)COc1ccccc1C(=O)OCC(=O)Nc1ccc(Oc2ccc(Br)cc2)cc1` gave TRPML1 agonist -0.2.
For Cc1ccccc1NC(=O)CSc1n[nH]c(-c2ccccn2)n1 the results were TRPV1 ag 1.2, TRPV1 PAM 7.9, TRPML1 inh -3.4, TRPML1 agonist 2.0, TRHR PAM 34.8* and TRHR ag -0.3.
COC(=O)c1cccc(NC(=S)NCc2ccc(Cl)cc2)c1 was read as TRPV1 ag 82.3*, TRPV1 PAM 5.8, TRPML1 inh -3.6, TRPML1 agonist 2.7, TRHR PAM -8.2 and TRHR ag 1.3.
N#Cc1nc(Nc2cccc(Br)c2)nc(NC2CCCC2)n1 was read as TRHR PAM -4.2 and TRHR ag -1.1.
CCCN1C(=O)/C(=C/c2c(NCCCOCC)nc3c(C)cccn3c2=O)SC1=S was read as TRPV1 ag 0.6, TRPV1 PAM 5.8, TRPML1 inh 17.5, TRPML1 agonist 10.3, TRHR PAM 10.6 and TRHR ag -0.5.
Screening CC(C)CNC(=O)COC(=O)c1cc(S(=O)(=O)N2CCCCC2)ccc1N1CCOCC1 returned TRPV1 ag -1.5, TRPV1 PAM 4.5, TRPML1 inh 21.9, TRPML1 agonist -0.7, TRHR PAM 32.4* and TRHR ag -0.2.
For CCOc1ccc(N(CC(=O)NC2CCCC2)C(=O)CCC(=O)Nc2ccccn2)cc1 the results were TRPV1 ag -0.8, TRPV1 PAM 9.5, TRPML1 inh -10.6, TRPML1 agonist -0.7, TRHR PAM 1.6 and TRHR ag -0.1.
O=C1/C(=C/c2cccs2)CCC/C1=C\c1cccs1 was read as TRPV1 ag 2.8, TRPV1 PAM 17.4, TRPML1 inh -13.4, TRPML1 agonist 11.7, TRHR PAM 7.3 and TRHR ag 2.5.
For COC(=O)c1cc(NC(=S)NCc2ccc(Cl)cc2)cc(C(=O)OC)c1 the results were TRPV1 ag inconclusive, TRPV1 PAM -14.7, TRPML1 inh -11.2, TRPML1 agonist 1.5, TRHR PAM 13.5 and TRHR ag 1.4.
Screening Cc1cccn2c(=O)c3cc(C(=O)NCC4CCCO4)c(=N)n(CC4CCCO4)c3nc12 (stereo not given) returned TRPV1 ag 8.9, TRPV1 PAM -6.0, TRPML1 inh 22.2, TRPML1 agonist 0.0, TRHR PAM 1.2 and TRHR ag 0.0.
O=C(COc1ccc(Cl)cc1Cl)NCC(=O)N/N=C/c1c[nH]c2ccccc12 was read as TRPV1 ag -4.0, TRPV1 PAM 3.9, TRPML1 inh -3.5, TRPML1 agonist -0.4, TRHR PAM 35.0* and TRHR ag -0.2.
Cc1ccccc1C(=O)c1cccn1CC(=O)NC(C)CCc1ccccc1 (stereo not given) was read as TRPV1 ag 28.2, TRPV1 PAM -5.2, TRPML1 inh 14.5, TRPML1 agonist 2.8, TRHR PAM -0.4 and TRHR ag -0.5.
For Cc1ccc(C2C3=C(CCCC3=O)OC3=C2C(=O)CCC3)cc1 the results were TRPV1 ag -3.2, TRPV1 PAM 2.3, TRPML1 inh 1.0, TRPML1 agonist -0.4, TRHR PAM 39.9* and TRHR ag -1.2.
Screening CCC[N+](C)(C)c1ccc(/C=C/c2ccnc3ccccc23)cc1 returned TRPML1 agonist -0.3.
`CCC(=O)NC(c1ccc(F)cc1)c1cc(Cl)c2cccnc2c1O` (stereo not given) gave TRHR PAM 3.2 and TRHR ag 2.7.
Screening O=C(O)c1c2c(nc3ccccc13)CCCC2 returned TRPML1 agonist -0.2.
Nc1ccc(-c2c3ccc(=O)cc-3oc3cc(O)ccc23)c(C(=O)O)c1 was read as TRPV1 ag -5.3, TRPV1 PAM 0.5, TRPML1 inh -1.6, TRPML1 agonist 84.0*, TRHR PAM 19.1 and TRHR ag -1.4.
Screening CCOC(=O)c1cc(C#N)c(SC(C(=O)N2CCCCC2)c2ccccc2)nc1C (stereo not given) returned TRPML1 agonist -0.3.
Screening Cc1ccc2[nH]c(=O)c(CN(Cc3ccccc3)C(=S)NCCCN(C)C)cc2c1 returned TRPV1 ag inconclusive, TRPV1 PAM -15.0, TRPML1 inh 10.2, TRPML1 agonist -0.4, TRHR PAM 33.7* and TRHR ag 0.3.
For COC(=O)/C=C/c1cc(F)ccc1S(=O)(=O)Nc1ccccc1 the results were TRPML1 agonist -0.5.
Screening COc1ccc(OC)c(NS(=O)(=O)c2ccc(Br)s2)c1 returned TRPV1 ag 1.5, TRPV1 PAM inconclusive, TRPML1 inh 9.6, TRPML1 agonist 0.3, TRHR PAM -9.8 and TRHR ag -1.3.
`O=[N+]([O-])c1cccc(CP(=O)(c2ccccc2)c2ccccc2)c1` gave TRPV1 ag 1.7, TRPV1 PAM -9.5, TRPML1 inh 14.0, TRPML1 agonist -0.8, TRHR PAM 1.0 and TRHR ag -4.1.
